Screens: PubChem, National Center for Advancing Translational Sciences (NCATS)
Sampled rows, rich in hits. Any-hit rate of the full collection: about 4.2%.
TCR act = activators of T cell receptors; Potency, µM (series often up to 9.22 µM), for the others: at the top dose activation of IL-2 secretion, most hits filed as activators; 330,000 tested, under 10 active; primary human leukocytes, anti-CD3, IL-2 HTRF, 48 h; AID 504894; further: % of control where 0% means no effect
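Primary human leukocytes incubated 48 hr with anti-CD3 beads plus compound, without co-stimulation. Secreted IL-2 measured by HTRF (europium cryptate/d2 anti-IL-2 pair, 320 nm excitation, 665 nm emission).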
Sfp inh = blocks B. subtilis Sfp PPTase activity; Potency, µM, inactives show largest response in the series, negative = inhibition, usual class: inhibitors; actives 3.5% (n = 310,000); Q9F4F7; Biochemical Sfp PPTase activity, qHTS; AID 1490;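 further: the enzyme is Sfp with the accession as filed and its product quenches rhodamine fluorescence; potency means the concentration at half of the fitted maximal effect; 0% = enzyme reaction without inhibitor and -100% = no enzyme wells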
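Sfp 15 nM + cpd, 15 min RT; start w/ rhodamine-CoA 5 uM, BHQ-2-YbbR 12.5 uM (final); 50 mM Hepes pH 7.6, 10 mM MgCl2, 0.01% NP-40, 0.01% BSA; read 525/598 nm at 0 and 30 min.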
ClpP mod = qHTS Assay for Activators of ClpP. ATP-dependent Clp protease proteolytic subunit (Bacillus subtilis (strain 168)), P80244. purified B. subtilis ClpP, FRET peptide cleavage, 20 min. Potency, µM (series often up to 57.5 µM), for inactives: at the top dose activity change, negative = active. actives 1.9% (n = 340,000). AID 651965, 2013; active means well fitted falling curve with a large enough effect; inconclusive means small, poorly fitted or top-dose-only effect; inactive means no such curve, though single readings can be large or run the other way; further: potency means the concentration at half of the fitted maximal effect; the source files actives as falling curves though it sought activators and does not explain the sign; nearly all actives have a fitted effect of over 65% in size
Target sequence (P80244 whole entry, looked up): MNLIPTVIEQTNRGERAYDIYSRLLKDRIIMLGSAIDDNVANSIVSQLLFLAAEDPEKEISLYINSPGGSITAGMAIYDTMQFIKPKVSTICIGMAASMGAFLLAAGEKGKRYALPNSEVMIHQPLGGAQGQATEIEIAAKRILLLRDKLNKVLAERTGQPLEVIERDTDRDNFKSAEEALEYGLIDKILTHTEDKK
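FRET quenching reversal measured ClpP activation: 10 microg/mL B. subtilis ClpP at pH 8 with the FRET-FV decapeptide, read at 430 nm after 320 nm excitation. The 20-min minus 0-min signal was scaled between DMSO/no-enzyme wells and ADEP (5.8 microM final).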
uPA surface inh = inhibitors of cell surface uPA generation; actives 0.31% (n = 330,000); AID 540303; cell surface uPA generation assay, qHTS; Potency, µM (doses to about 38.3 µM), for the others: top-dose activity change, negative = inhibition, actives largely listed as inhibitors; active means well fitted inhibition curve with a large enough effect; inconclusive means small, poorly fitted or top-dose-only effect; inactive means no such curve, though single readings can be large or run the other way; tested in mouse RAW 264.7 cells; further: potency means the concentration at half of the fitted maximal effect; on the % scale 0 is the no-effect control and ±100 the full control effect; nearly all actives have a fitted effect of over 55% in size
* marks the source's active call; other numbers are inactive results; ? = inconclusive; / = not tested or not shown; ! = not confirmed by another sample; [ ] = another dose, or the depositor's remark. Unless noted, the call rests on the fitted dose curve; in most records, active means well fitted curve in the direction sought with a large enough effect; inconclusive means small, poorly fitted or top-dose-only effect, or another doubt; inactive means no such curve, though single readings can be large; an effect the other way counts as inactive or inconclusive.

SMILES | TCR act | Sfp inh | ClpP mod | uPA surface inh
COc1cc2c(c(O)c1OC)C(=O)C(OC)CCC2 (stereo not given) | 0% | 14% | 28µM* | -5%
CC(C)COc1ccc(C(=O)Nc2cc3nn(-c4ccccc4)nc3cc2Cl)cc1 | / | / | -14% | /
Brc1ccc(-c2csc(NNC3=NCCCCC3)n2)cc1 | 5% | 50µM* | 1% | -1%
COc1ccc(S(=O)(=O)NC(=O)C2(C)CCN2C(=O)C2CC2)cc1 (stereo not given) | / | / | 2% | /
Clc1cccc(-c2nn3c(Cn4cnc5ccccc54)nnc3s2)c1 | -4% | 20µM* | 0% | /
CCCCC(=O)NC(=S)Nc1cccc(NC(=O)c2ccco2)c1 | -3%[46.1 µM] | 9% | 25µM* | -4%
Cn1c2ccccc2c2ncn(Cc3ccc(F)cc3)c(=O)c21 | -5% | -11% | / | 3%
O=S(=O)(c1ccc(F)cc1)N1CN(Cc2ccco2)c2nc3ccccc3nc21 | / | 56µM* | ? | -14%
Cc1ccc(S(=O)(=O)N2CCCCC2)cc1NC(=O)COC(=O)c1ccccc1F | -1% | 17% | / | -1%
CC(=O)Nc1ccc(-n2cc(-c3ccccc3)[nH]c2=S)cc1 | 3% | 40µM* | -10% | 7%
Cc1cccc(-n2c(O)c(C=Nc3ccc(O)cc3)c3ccccc3c2=O)n1 | -1%[46.1 µM] | 7% | 7.1µM* | ?
Cc1c(O)ccc2c1OC(C)(C)CC2 | / | / | -8% | /
CCCN1/C(=C2/SC(=S)N(CC)C2=O)C=Cc2ccccc21 | 5% | ? | 0% | -2%
Cc1ccc(C)c(NC(=S)Nc2cccnc2)c1 | -1% | -12% | 25µM* | 3%
CCN1CCN(c2ncnc3c2c(-c2ccccc2)cn3-c2ccc(F)cc2)CC1 | 1% | 40µM* | / | 0%
CCOC(=O)c1c(NC(=O)c2cc3nc(-c4ccc(Br)cc4)cc(C(F)(F)F)n3n2)sc(C(C)=O)c1C | / | / | -4% | /
CN1C(=O)c2ccc(NC(=S)NC(=O)C(C)(C)C)cc2C1=O | 2%[46.1 µM] | 35µM* | 6% | 4%
C#CCOCCOCCOCCNc1nc(N2CCN(C(=O)[C@H](CCC(=O)O)n3cc(C(N)CO)nn3)CC2)nc(N2CCN(C(=O)[C@H](CCC(=O)O)n3cc(C(N)CC(C)C)nn3)CC2)n1 (stereo not given in full) | / | 89µM* | / | /
Cc1ccc(N(CC2=NCCN2)c2cccc(O)c2)cc1 | -13% | 79µM*! | ? | ?
C=CCNC(=S)NNc1nc(N2CCCC2)nc(N2CCCC2)n1 | / | 40µM* | -3% | -6%
CC(=O)c1cc2c(cc1NC(=O)CCn1cccc1)OCO2 | -2% | 50µM* | -5% | 6%
COC(=O)c1ccccc1NC(=O)N1CCC(N2CCN(Cc3ccc(F)cc3)C(=O)C2=O)CC1 | / | / | 4% | /
CC(C)n1c(=O)[nH][nH]c1=S | 4% | 8.9µM* | / | 3%
O=C(Cn1nc(CNc2ccc(Cl)cc2)[n+]2c1CCCCC2)c1ccc(Br)cc1 | 0%[46.1 µM] | ? | -3% | -1%
COC(=O)CNC(=O)C1CCN(c2nc(C)cc(C)n2)CC1 | / | 15% | 32µM* | /
SMILES | TCR act | Sfp inh | ClpP mod | uPA surface inh
COc1ccc(N2CCN(C(=O)Cc3noc4ccc(C)cc34)CC2)cc1 | / | / | 1% | /
COc1ccc(-c2csc(-n3ncc(C(=O)O)c3C(F)(F)F)n2)cc1 | -6% | 5% | -10% | 4%
C1=CC2c3ccccc3NC(c3ccncc3)C2C1 (stereo not given) | 1% | 32µM* | -1% | -1%
COc1ccc(OC)c(-n2c(-c3cc(-c4ccco4)[nH]n3)n[nH]c2=S)c1 | / | 17% | 1% | 3%
CNCCCNC(=O)c1ccc(/C=N/O)nc1 | 0% | 79µM* | -3% | 3%
COC(=O)CCC(=O)Nc1ccc(C)cc1OC(=O)CCC(=O)OC | -1% | 79µM* | -5% | 3%
COCCNC(=S)N/N=C(\C)c1ccccc1OC | -4%[46.1 µM] | 5% | 2.8µM* | 4%
Cc1ccn2c(c1)nc(=S)n2C(=O)c1ccccc1 | -1% | -17% | -6% | -7%
C#CCOCCOCCOCCNc1nc(N2CCOCC2)nc(N2CCN(C(=O)[C@H](Cc3cc4ccccc4[nH]3)n3cc([C@@H](N)CC(C)C)nn3)CC2)n1 | 2% | -22% | -1% | 5%
O=C(Cn1c(=O)nc(-c2ccccc2)c2ccccc21)Nc1ccc(Cl)c(C(F)(F)F)c1 | / | / | 2% | /
COc1ccc(/C=N/NC(=O)CCSc2nc3ccccc3s2)cc1 | 0%[46.1 µM] | 5% | 0% | 4µM*
O=c1c(C(c2ccc(O)cc2)c2c(O)nc3n(c2=O)CCS3)c(O)nc2n1CCS2 | 4% | 14µM* | -4% | 0%
Cc1ccc(S(=O)(=O)N(CC(=O)Nc2cccnc2)c2cccc([N+](=O)[O-])c2)cc1 | -33% | -7% | -2% | 11µM*
Cc1nc2ccccc2c(=O)n1NC(=O)c1cccc([N+](=O)[O-])c1 | -10% | 15% | / | 0%
COC(=O)c1ccc(Cn2cnc3nc4c(cc3c2=O)CCCC4)cc1 | / | / | -2% | /
Cc1ccc(S(=O)(=O)N[C@@H](Cc2ccccc2)C(=O)CCl)cc1 | -26% | 0% | 0% | 5µM*
COC(=O)c1ccc(NC(=O)C(=O)NCCc2csc(-c3ccc(F)cc3)n2)cc1 | / | / | -2% | /
O=C(COc1ccc([N+](=O)[O-])cc1Cl)NCCN1C(=O)CSC1=O | / | / | 0% | 13%
Cc1ccnc2ccc(N)cc12 | / | / | -13% | /
CCOc1ccc(-c2nonc2NC(=O)c2oc3ccc(Br)cc3c2C)cc1 | / | / | -14% | /
CN(C)c1ccc(NC(=O)CCCc2ccccc2)cc1 | -3% | 22µM* | 0% | -3%
Fc1ccccc1NC(=S)Nc1cccc2cnccc12 | 3% | 22µM* | / | 10%
O=C(CCN1C(=O)C2CC=C(Cl)CC2C1=O)N1CCCCC1 (stereo not given) | -1% | 89µM* | -2% | 0%
CCc1cc(=S)n2c([nH]c3ccccc32)c1C#N | 5% | 45µM* | / | -3%
CCN(CC)CCCNC(=O)c1cn(C)c(=O)c2c1c1ccccc1n2C | 4% | 1% | 4% | 4%
CC(C)NC(=O)CCCc1cn(C)c2ccccc12 | -10% | 19% | 32µM* | 6%
CCOC(=O)c1ccc(NC(=O)CSc2nc3ccccc3c(=O)n2CCC(=O)NC2CCCCC2)cc1 | / | / | 2% | /
COc1ccc(NC(=O)O/N=C/c2c(C)nn(C(C)(C)C)c2C)cc1 | -4% | 10% | 2% | 2µM*
C[C@]12C[C@@](C)(C=C1/C=C/c1ccc(C(F)(F)F)cc1)C(=O)C[C@H]2c1ccc(C(F)(F)F)cc1 | / | 13% | / | /
O=C(Nc1nnc(C2CC2)o1)c1ccc(S(=O)(=O)N2CCCc3ccccc32)cc1 | 12% | 4% | 0% | 6.3µM*
